tim10-1 inh = growth inhibitors of tim10-1 mutant yeast, primary screen, luminescence, uHTS | AID 463190, 2010 | inhibition, % at 20 µM | S. cerevisiae tim10-1 ts strain growth, BacTiter-Glo, 24 h | actives 2.2% (n = 330,000);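 active = inhibition of at least 40%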;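 also: mutant grown at 25 °C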
tim23-1 inh = growth inhibitors of tim23-1 mutant yeast, primary screen, luminescence, uHTS; S. cerevisiae tim23-1 growth, BacTiter-Glo luminescence, 24 h; inhibition, % at 20 µM; actives 1.3% (n = 330,000);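 active = growth inhibition of the mutant yeast at or above 50%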;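 also: temperature-sensitive mutant grown at 25 °C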
TIM10 inh = growth inhibitors of isogenic TIM10 control yeast, primary screen, counter-screen for tim10-1 yeast inhibitor project, luminescence, uHTS. AID 463195, 2010. actives 1.4% (n = 330,000). inhibition, % at 10 µM. S. cerevisiae TIM10 strain growth, BacTiter-Glo luminescence, 24 h;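 active = inhibition of 40% or more at the single tested concentration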;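 also: wild-type TIM10 isogenic control strain grown at permissive 25 °C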
PfHsp90 set2 = growth inhibition of PfHsp90-expressing yeast, primary screen, antimalarial PfHsp90 inhibitor project, S. cerevisiae, BacTiter-Glo luminescence, single point, set 2; actives 0.32% (n = 310,000); inhibition, % at 9.4 µM; BacTiter-Glo ATP, 48 h; yeast lacking PDR1 and PDR3 efflux regulators;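 active = every replicate shows inhibition above about 80%, whatever the replicate mean, limit read from the data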
Mot1-301 SUMO = yeast Mot1-301 growth rescue at high temperature, primary screen, SUMOylation pathway inhibitor project, S. cerevisiae, ATP luminescence, 38.5C; S. cerevisiae Mot1-301 growth rescue; percent above DMSO median, 100 means doubled; growth rescue, % at 18.8 µM; actives 1% (n = 320,000); AID 2716, 2010;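 active = every valid replicate shows activation above 250% relative to neutral control wells; inactive = the rest, any valid replicate at or below 250%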
tim10-1 confirm = growth inhibitors of tim10-1 mutant yeast, confirmation, single concentration, luminescence, S. cerevisiae | shares compounds with tim10-1 inh | S. cerevisiae tim10-1 ts strain growth, BacTiter-Glo, 24 h | inhibition, % at 20 µM | actives 56% (n = 7,400);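 active = inhibition of yeast growth at or above a set limit in either of two repeat tests at 20 µM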;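 also: tim10-1 mutant grown at permissive 25 °C to find synthetic lethal compounds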
Numbers stand for hits; 0 = inactive; - = no result given. Sampled rows, rich in hits. Any-hit rate of the full collection: about 4.4%.

SMILES	tim10-1 inh	tim23-1 inh	TIM10 inh	PfHsp90 set2	Mot1-301 SUMO	tim10-1 confirm
COc1ccc(/C(CC2(O)C(=O)Nc3ccccc32)=N\O)cc1 (centres undefined)	0	0	0	0	0	-
COc1cccc(CNC(=O)CCCn2nc(C)c3c(C)n(-c4ccc(C)cc4)nc3c2=O)c1OC	45	0	0	0	0	0
Cc1ccccc1N=C1C(=O)Nc2ccccc21	-	-	-	0	-	-
Clc1ccc(-c2csc(Nc3cccnc3)n2)cc1	0	0	0	0	0	-
Cc1cc(C)c2nc(N3CCCN(C(=O)c4ccco4)CC3)c(C#N)cc2c1	47	0	0	0	0	32
OC(COc1ccc2cc(Br)ccc2c1)CN1CCN(c2ccccn2)CC1 (centres undefined)	41.3	0	0	0	0	0
CCOc1ccc(-n2c(CCc3ccccc3)n[nH]c2=S)cc1	41	0	0	0	0	0
CCc1ccc(NC(=S)/N=C(\N)Nc2nc(C)c3cc(CC)ccc3n2)cc1	0	0	0	0	0	-
Cn1c(=O)n(Cc2ccc(F)cc2)c(=O)c2c1nc1n2CCCN1C1CCCCC1	48	0	0	0	0	0
CCOc1ccc(C2Nc3cccc4cccc(c34)N2)cc1OC	0	0	0	0	0	-
OCCC#Cc1c(-c2ccsc2)sc2ccccc12	46	0	0	0	0	0
O=C(C[C@H]1C/C=C\C[C@H](Cc2ccc(F)cc2)C(=O)O[C@@H](c2ccccc2)CNC1=O)NCCO	0	0	0	0	0	-
COC(=O)CN1C(=O)S/C(=C/c2ccc(N3CCCCC3)o2)C1=O	54	0	0	0	0	51
Cc1cc(Cl)n2ncc(-c3ccccc3)c2n1	0	0	0	0	0	-
COc1cccc(/C(C)=N/N=C(\C)c2cccc(OC)c2)c1	0	0	0	0	0	-
N#CCCN1CCCc2cc(N=Nc3ccc(C(F)(F)F)cc3)ccc21	41	0	0	0	0	34
Cc1ccccc1CC1(CO)CCCN(C(=O)c2ccccc2Cl)C1 (centres undefined)	0	0	0	0	0	-
CC(C)c1ccc(NC(=O)N2CCN(S(=O)(=O)c3ccccc3)CC2)cc1	41	0	0	0	0	0
Cc1ccc(-n2cccc2/C=C2\C(=N)N3N=C(C(C)C)SC3=NC2=O)cc1	41.6	0	0	0	0	0
COc1ccc(NS(=O)(=O)c2ccc(NS(=O)(=O)c3cccs3)cc2)cc1	0	0	0	0	0	-
Cc1ccc(C)c(SCC(=O)N(C)CC(=O)Nc2ccc(N3CCOCC3)cc2)c1	0	0	0	0	0	-
CCCOc1ccc(C(=O)NNC(=S)NC(=O)c2cccs2)cc1	48	0	0	0	0	0
CCN(CC)CCNCC1C(=O)O[C@@H]2C[C@@]3(C)CCC[C@H](C)C3=C[C@H]12 (some centres undefined)	51	0	0	0	0	37
COC(=O)C1=C(C)N(c2cccc(Cl)c2)C(=O)C1	52.2	0	0	0	0	33.6
Cc1cc(C)n2c(SC(C)C(=O)NC3(C#N)CCCCC3)nnc2n1 (centres undefined)	0	0	0	0	-	-
SMILES	tim10-1 inh	tim23-1 inh	TIM10 inh	PfHsp90 set2	Mot1-301 SUMO	tim10-1 confirm
Nc1ccc2oc(-c3cccc(Br)c3)nc2c1	60	0	0	0	0	50
COc1ccc(/C=C(\NC(=O)c2ccco2)C(=O)N2CCCCC2)cc1	0	0	0	0	0	-
CC1=C(C(=O)N2CCCCC2)C2(CCC(C)CC2)OC1=O (centres undefined)	0	0	0	0	0	-
COc1cc(C(=O)Nc2cccc(S(=O)(=O)N3CCCC3)c2)c([N+](=O)[O-])cc1OC	0	0	0	-	0	-
O=C(CSCc1cccc(F)c1)N1CCN(c2ccccc2)CC1	43	0	0	0	0	0
O=c1c2ccccc2nc(-c2ccccc2Cl)n1O	0	0	0	0	0	-
COc1ccc(Nc2nc(N)nc(CSC(=S)N3CCN(c4ccccc4)CC3)n2)cc1	40.7	0	0	0	0	0
CCCC(=O)Nc1nc2ccc(OCC)cc2s1	42.2	0	0	0	0	0
Cc1ccccc1S(=O)(=O)c1c(C)cc(C)n(CC(C)C)c1=O	48.0	0	0	0	0	0
CCCC(=O)NC(=S)Nc1ccc(Cl)cn1	45	0	0	0	0	32
Cc1nnc(NC(=O)CSc2nccn2Cc2ccccc2)s1	0	0	0	0	0	-
COc1cccc(C2NC(=O)CCC2[N+](=O)[O-])c1OC (centres undefined)	0	0	0	0	0	-
CC(Sc1nnc(-c2cccnc2)o1)C(=O)NC1CCCCC1 (centres undefined)	0	0	0	0	0	-
Cc1cccc(NC(=S)Nc2cccc3ccccc23)c1	45	0	0	0	0	0
CC(=O)Nc1ccc(NC(=O)C(C)OC(=O)/C=C/c2cnc3ccccc3n2)cc1 (centres undefined)	0	0	0	0	0	-
O=C(COc1ccccc1Cl)Nc1ccc(S(=O)(=O)Nc2ccccn2)cc1	0	0	0	0	0	-
COc1ccccc1N1CCN(S(=O)(=O)CCNC(=O)C2CC2)CC1	0	0	0	0	0	-
COc1cccc(-c2noc(N)c2C#N)c1	52.0	0	0	0	0	44.2
CCc1ccc(NC(=S)N(Cc2ccccc2)Cc2ccccn2)cc1	48	0	0	-	0	35
Cc1ccc(S(=O)(=O)N2CCC(C(=O)Nc3ccncc3)CC2)cc1	0	0	0	-	0	-
COc1ccc(C)cc1NC(=O)CSCc1cc(=O)n2c(C)csc2n1	0	0	0	-	-	-
O=C(c1ccc(Cl)cc1)[C@@H]1[C@@H]2C(=O)N(c3ccccc3)C(=O)[C@@H]2C2c3ccccc3C=NN21 (some centres undefined)	40	0	0	0	0	0
CCc1ccc(-c2nc(SCC(=O)NC3CC3)n[nH]2)cc1	0	0	0	0	0	-
CCN(CC)C(=O)CSc1nsc(SCC(=O)N(CC)CC)c1C#N	0	0	0	0	0	-
CCNC(=S)NNC(=O)c1cc(-c2cc(C)ccc2C)nc2ccccc12	45	0	0	0	0	41
C/C(=N\NC(=O)c1ccc(Cl)cc1)c1cccc(NC(=O)c2cccnc2)c1	0	0	0	-	0	-
O=C(Cc1ccc(Br)cc1)NCCc1ccc(Cl)cc1Cl	0	0	0	0	0	-
COCC(=O)Nc1sc2c(c1C(=O)OC)C(C(=O)OC)CC2 (centres undefined)	43	0	0	0	0	0
O=c1c(-c2nnc(SCc3ccc(Cl)cc3)o2)cccn1Cc1ccccc1	45.7	0	0	-	-	0
CC(/C=C1\SC(=S)N(NC(=O)c2cccc(O)c2)C1=O)=C\c1ccccc1	51.2	0	0	0	0	30.6

Screening data deposited in PubChem by several laboratories.
